# ROMK mod: modulators of human ROMK potassium channel | Tet-inducible ROMK, thallium flux fluorescence; actives lie on both sides | B-score at 10 µM | actives 2% (n = 130,000);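 active means signal ratio slope over the read window, or its plate-corrected B-score, at least 3 SD from the plate mean, either direction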;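 further: B-score of the F/F0 ratio slope over 7 to 12 s after thallium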
# Target sequence (P48048 whole entry, looked up): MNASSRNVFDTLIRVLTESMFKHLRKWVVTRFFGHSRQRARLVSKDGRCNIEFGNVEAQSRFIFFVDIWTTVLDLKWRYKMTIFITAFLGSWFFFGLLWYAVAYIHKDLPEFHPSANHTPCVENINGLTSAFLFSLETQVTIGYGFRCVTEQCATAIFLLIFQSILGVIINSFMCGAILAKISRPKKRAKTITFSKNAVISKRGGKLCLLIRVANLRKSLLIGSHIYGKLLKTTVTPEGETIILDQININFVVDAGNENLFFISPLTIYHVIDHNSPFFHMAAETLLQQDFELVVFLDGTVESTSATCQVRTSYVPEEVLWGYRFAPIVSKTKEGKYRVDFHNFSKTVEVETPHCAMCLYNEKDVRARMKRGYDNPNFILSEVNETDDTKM
# m-calpain inh: inhibitors of pig calpain II. purified calpain II, fluorogenic peptide substrate, 30 min. inhibition, % at 16 µM. actives 0.37% (n = 220,000);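 active means inhibition above about 50%, limit read from the data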
# Arbovirus inh: antivirals against arbovirus infection; arbovirus infection cell-based antiviral screen; inhibition, % at 10 µM; actives 0.37% (n = 200,000); in the data active means inhibition above about 30%
# HSV replic up: HSV replication enhancement; HSV replication augmentation in cells, fold increase; maximum fold increase; actives 0.005% (n = 220,000); AID 1956; in the data active means maximum fold increase above about 1.5; tested in PC3 cells
# Efa HMGR inh: E. faecalis class II HMG-CoA reductase inhibition; purified E. faecalis HMGR, NADPH absorbance 340 nm kinetic; inhibition, % at 10 µM; actives 0.41% (n = 190,000);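 active means inhibition above a set limit, the median over all tested compounds plus 3 SD, cut at about 9.5% in these data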;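 further: enzyme runs in reverse so mevalonate oxidation gives rising NADPH absorbance; 0% = complete reaction with DMSO and 100% = background rate lacking mevalonate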
# An asterisk follows results filed as active; i = inactive; ? = inconclusive; . = no result shown. Shown are actives, neighbours in structure and some others; about 2.1% of the full set was active somewhere.
SMILES,ROMK mod,m-calpain inh,Arbovirus inh,HSV replic up,Efa HMGR inh
O=C(Nc1ccc(N2CCCCC2)cc1)c1ccc2c(c1)OCCO2,1.5,-19,9,i,27*
O=C(O)CCc1ccc(-c2ccc(Cl)cc2)n1NC(=O)c1ccc(O)cc1,.,-16,-1,i,-8
COCCCn1c(O)c(/C=C2\N=C(C#N)C(=Nc3ccc(C)cc3)O2)sc1=S,.,16,.,?,.
CCOc1ccc(-n2c(C)nc3cc(C(=O)NCc4ccc5c(c4)OCO5)ccc32)cc1,2.3,26,-15,i,-5
C=CCn1c(=S)[nH]c2scc(-c3cccs3)c2c1=O,3.5*,-4,3,i,-1
Cc1ccc(C(C#N)c2ccc3c(C(F)(F)F)cc(C(F)(F)F)nc3n2)cc1 (configuration not stated),.,55*,-6,i,-2
O=c1oc(-c2ccccc2)nc2sc3c(c12)CCCC3,0.019,-48,32*,i,2
CCc1nc(N)nc(N)c1-c1ccc(Cl)cc1,.,0,-34,i,15*
CCOC(=O)c1ccc(NC(=O)Cn2c(-c3nonc3N)nc3ccccc32)cc1,-0.17,59*,5,i,-3
O=C(c1cccc([N+](=O)[O-])c1)N1CCN(c2cccc(Cl)c2)CC1,-0.052,-29,-14,i,-6
CC/S(C)=N/S(=O)(=O)c1ccc(C)cc1 (configuration not stated),0.33,21,2,i,-6
O=C(NC1C/C(=N/O)c2cc3c(cc21)OCO3)C(F)(F)F (configuration not stated),0.0099,-25,4,i,3
Clc1ccc(OCc2cn3cccnc3n2)c2ncccc12,0.039,-154,-4,i,-1
COc1ccc(Br)cc1CNC(=O)CCCc1cn(C)c2ccccc12,-0.04,16,-1,.,0
CCn1c(/C(C#N)=N/O)nc2ccccc21,-0.73,1,-4,i,0
Cc1cc(C)cc(NC(=O)Cn2c(-c3ccccc3Cl)nc3ccccc32)c1,.,-81,-7,i,-8
CCOc1cc(/C=N/NC(=O)c2ccncc2)ccc1OS(C)(=O)=O,0.36,106*,4,i,-5
O=C1c2ccccc2C(=O)N1CCN1CCCCC1,.,13,0,.,19*
CC(=O)Nc1ccc(Nc2ccc(S(=O)(=O)C(F)(F)F)cc2[N+](=O)[O-])cc1,.,55*,11,i,-7
COc1ccc(/C=C/c2nc(-c3ccccc3O)n[nH]2)cc1OC,.,-33,30*,i,-2
Cc1ccc(C(=O)NCC(=O)OCC(=O)Nc2ccccc2C#N)s1,-0.39,10,3,i,-5
CCCCC(=O)C1=C(N2CCCC2)CC(C)(C)CC1=O,0.41,-3,8,i,12*
Cn1c(-c2ccc3c(c2)OCO3)cnc1NCc1ccccc1,.,-2,-11,i,-4
Cc1nn(-c2ccccc2)c(Cl)c1/C=N/NC(=O)c1cccc(S(=O)(=O)N2CCCC2)c1,.,-7,-3,i,-2
COc1cc(Br)cc(CNc2ccc(F)c([N+](=O)[O-])c2)c1O,-0.84,91*,-10,i,0
SMILES,ROMK mod,m-calpain inh,Arbovirus inh,HSV replic up,Efa HMGR inh
O=CN(c1ccccc1)c1ccc2ccccc2c1,.,1,-15,i,2
COCCN1C(=O)/C(=C/c2ccc(N3CCCC3)cc2)SC1=S,-3.5*,-13,-6,?,1
O=C(CN1C(=O)/C(=C/c2cccc(Br)c2)SC1=S)NC1=NCCS1,-1.3,84*,0,i,4
O=C(Nc1ccccc1F)Nc1cc(S(=O)(=O)N2CCOCC2)ccc1N1CCCC1,-0.26,-24,-3,i,0
Cc1ccc(NC2=C(NC(=O)c3ccccc3)C(=O)c3ccccc3C2=O)cc1Cl,.,-6,-38,i,-2
Cc1cc(SCC(=O)OCC(=O)c2c(N)n(C)c(=O)n(C)c2=O)c(C)cc1Br,-0.5,3,3,i,-1
Cc1ccc(C(=O)Nc2scc(-c3ccccc3)c2C(=O)O)o1,0.067,-39,62*,i,2
Fc1ccc(CSc2nc3ccccc3[nH]2)c2ccccc12,1.3,59*,-30,i,0
Cc1sc2ncn(CCn3cnc4sc(C)c(C)c4c3=O)c(=O)c2c1C,-0.05,-95,6,i,-4
Cn1c(=O)c([N+](=O)[O-])c(NCc2ccc3c(c2)OCO3)c2ccccc21,.,2,.,i,.
COc1ccc(S(=O)(=O)N2CCc3ccccc32)cc1C(=O)OCc1c(C)noc1C,.,4,1,i,-2
CCOC(=O)c1cnc(-n2nc(C)cc2C)nc1Nc1ccc(OC)cc1,0.87,54*,4,i,-3
COc1cccc2sc(NN)nc12,0.26,-20,37*,i,1
CC(=O)NC1C(Oc2cccc(C)c2)OC2COC(c3ccco3)OC2C1O (configuration not stated),0.13,3,10,i,-5
COc1ccc(-c2cc(C(=O)N3CCCc4ccccc43)no2)cc1,.,53*,-2,.,-7
Cc1cc[n+](-c2ccccc2)c2ccccc12,-0.005,9,6,i,0
O=C(COC(=O)CC12CC3CC(CC(C3)C1)C2)Nc1cccnc1Cl,0.91,59*,-3,i,-3
COc1ccccc1CCc1nnc(CCC(=O)NC(C)Cn2nc(C)cc2C)o1 (configuration not stated),-0.24,3,4,i,-5
Cc1ccc(OCCSCc2nnc(NC(=O)Nc3cccc(Cl)c3)s2)cc1,.,-23,38*,i,-1
Cc1ccc(NC(=O)C(C)N2C(=O)c3ccccc3C2=O)cc1S(=O)(=O)N1CCOCC1 (configuration not stated),-0.043,14,8,i,4
COc1ccc(NC(=O)C2C3CC/C=C\CCC32)cc1 (configuration not stated),.,-7,.,i,.
COc1cccc(O[C@@H]2O[C@@H]3COC(C)(C)O[C@H]3[C@H](O)[C@H]2NC(C)=O)c1,.,-14,0,i,10*
CC(C)CC(NC(=O)C(COC(C)(C)C)NC(=O)C(Cc1ccc(O)cc1)NC(=O)C(CO)NC(=O)C(Cc1c[nH]c2ccccc12)NC(=O)C(Cc1cnc[nH]1)NC(=O)C1CCC(=O)N1)C(=O)N[C@@H](CCCN=C(N)N)C(=O)N1CCCC1C(=O)NNC(N)=O (some centres not stated),.,.,.,i,.
Cc1nnc(SC(C)C#N)n1-c1ccccc1 (configuration not stated),-0.0081,-21,10,i,12*
Cn1c(=O)cc(C(=O)N/N=C/c2ccc(F)cc2)[nH]c1=O,0.042,24,.,i,.
O=c1oc(-c2cccs2)nc2scc(-c3cccs3)c12,0.15,-67,71*,.,-1
Nc1nc2ccccc2n1/N=C/c1cccnc1,2.2*,1,-6,i,-2
O=c1[nH]c(=O)n(C(c2ccccc2)c2ccccc2)cc1Br,0.071,-2,32*,i,3
